ClpP mod: qHTS Assay for Activators of ClpP | ATP-dependent Clp protease proteolytic subunit (Bacillus subtilis (strain 168)), P80244 | purified B. subtilis ClpP, FRET peptide cleavage, 20 min | Potency, µM (top dose mostly 57.5 µM) | hit rate 1.9% among 340,000; active means well fitted falling curve with a large enough effect; inconclusive means small, poorly fitted or top-dose-only effect; inactive means no such curve, though single readings can be large or run the other way; further: the source files actives as falling curves though it sought activators and does not explain the sign; nearly all actives have a fitted effect of over 65% in size
Target sequence (P80244 whole entry, looked up): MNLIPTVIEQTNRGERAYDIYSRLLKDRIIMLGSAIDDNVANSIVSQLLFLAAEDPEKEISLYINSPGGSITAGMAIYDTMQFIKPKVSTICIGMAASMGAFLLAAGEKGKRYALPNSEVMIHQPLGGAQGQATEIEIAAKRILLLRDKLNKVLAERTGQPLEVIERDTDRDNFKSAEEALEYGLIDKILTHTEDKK
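ClpP 10 microg/mL final, pH 8 Tris/KCl buffer with BSA, glycerol, Tween-20; compound pinned in; FRET-FV substrate; RT 20 min; Ex320/Em430; ΔFRET vs ADEP 5.8 microM, DMSO, no enzyme.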
TDP1 cell noCPT: qHTS for Inhibitors of human tyrosyl-DNA phosphodiesterase 1 (TDP1): qHTS in cells in absence of CPT | DT40 Tdp1-/- hTDP1 cells, no CPT, ATP luminescence, 48 h | Potency, µM (top dose mostly 46.2 µM), hits mostly inhibitors | hit rate 15% among 420,000; further: nearly all actives have a fitted effect of over 55% in size
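Luminescent ATP content (CellTiter-Glo) served as the growth readout. Knockout chicken DT40 cells expressing human TDP1 were exposed to compounds without camptothecin for a minimum 48 hr at 37 °C.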
TDP1 block: inhibitors of human tyrosyl-DNA phosphodiesterase TDP1 | Potency, µM (titrated, usually from 130 µM), actives largely listed as inhibitors | recombinant TDP1, AlphaScreen DNA substrate cleavage | hit rate 0.28% among 350,000 | Q9NUW8 | AID 485290; further: nearly all actives have a fitted effect of over 40% in size
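Signal: AlphaScreen proximity between streptavidin donor and anti-FITC acceptor beads on intact substrate. Reaction: Tdp1 1 nM, substrate 15 nM final, 5 min RT after 15 min compound preincubation.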
TDP1 cell CPT: DT40-hTDP1 cell growth loss with CPT | chicken DT40 Tdp1-/-;hTDP1 cells + 20 nM CPT, ATP luminescence, 48 h | AID 686979 | hit rate 12% among 420,000 | Potency, µM (doses to about 46.2 µM), actives largely listed as inhibitors; further: nearly all actives have a fitted effect of over 55% in size
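Chicken DT40 Tdp1-/- cells stably complemented with human TDP1 were seeded at 400 cells/well in medium containing 20 nM camptothecin, exposed to pin-transferred compounds, and grown at 37 °C for at least 48 hr. Viability was read as ATP luminescence.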
Each line names hits and unclear results; the compound was inactive in the other large screens. The list is not random: actives were taken first. Their share in the collection is about 17%. Unless noted, the call rests on the fitted dose curve; in most records, active means well fitted curve in the direction sought with a large enough effect; inconclusive means small, poorly fitted or top-dose-only effect, or another doubt; inactive means no such curve, though single readings can be large; an effect the other way counts as inactive or inconclusive.

Cc1cc(C)cc(OC(C)c2ccnc3nc(/N=C/N(C)C)nn23)c1 (stereo not given)	ClpP mod 28.2µM, TDP1 cell CPT inconclusive
Cc1ccccc1OCCn1cc(C(=O)O)c2ccccc21	none (no result: ClpP mod)
COc1ccc(S(=O)(=O)N2CCN(C(=O)c3cc(-c4ccc(C)cc4)n[nH]3)CC2)cc1	TDP1 cell noCPT inconclusive, TDP1 cell CPT 25.9µM (no result: TDP1 block)
O=S(=O)(Nc1cc(Br)cc2cccnc12)c1ccccc1	none (no result: ClpP mod, TDP1 cell noCPT, TDP1 cell CPT)
CN(N=O)C(=O)N[C@@H]1[C@@H](O)[C@H](O)[C@@H](CO)O[C@@H]1O	none (no result: ClpP mod, TDP1 block)
COc1cccc(Cc2nc3ccccc3nc2SCC(=O)NCc2ccc(C)cc2)c1	TDP1 cell noCPT inconclusive, TDP1 cell CPT inconclusive
Cc1ccc(NC(=O)CN2C(=O)NC3(CCCc4ccccc43)C2=O)cc1S(=O)(=O)N1CCOCC1 (stereo not given)	TDP1 cell noCPT inconclusive (no result: ClpP mod)
CCNC(=O)c1c(NC(=O)c2cc(-c3cc(C)ccc3O)n[nH]2)sc2c1CCCC2	TDP1 cell noCPT 16µM, TDP1 cell CPT inconclusive (no result: ClpP mod)
Cc1cc(C)c(S(=O)(=O)N2CCOC2CNC(=O)C(=O)NCc2cccnc2)c(C)c1 (stereo not given)	none
Cc1ccc(-c2cc(C(=O)N3CCN(S(=O)(=O)c4ccc(Br)cc4)CC3)[nH]n2)c(C)c1	TDP1 cell noCPT inconclusive, TDP1 cell CPT inconclusive
O=C(Nc1cc(Oc2ccccc2)cc([N+](=O)[O-])c1)C12CC3CC(C1)CC(n1cnc(Cl)n1)(C3)C2	TDP1 cell noCPT inconclusive, TDP1 cell CPT inconclusive
CCN(CC)S(=O)(=O)c1ccc(C(=O)N2CC(=O)Nc3ccc(F)cc3C2c2ccccc2)cc1 (stereo not given)	TDP1 cell noCPT inconclusive, TDP1 cell CPT inconclusive
Cc1cccc(N(CC(=O)N(C)Cc2ccccc2)S(=O)(=O)c2ccccc2)c1C	TDP1 cell noCPT 23µM, TDP1 cell CPT inconclusive (no result: TDP1 block)
COc1cccc(NC(=O)CCNC(=O)N2CC(=O)Nc3ccccc32)c1	none
O=C(O)C1CCCC2CN3CCc4c([nH]c5ccccc45)C3C(O)C21 (stereo not given)	TDP1 cell noCPT inconclusive (no result: ClpP mod)
O=C(c1cnccn1)N(Cc1ccco1)C1(C(=O)NC2CCCC2)CCCCC1	none
Cc1ccc(NC(=O)Cn2c(=O)n(Cc3ccc4c(c3)OCO4)c(=O)c3ccccc32)c(C)c1	none
CC(=O)c1cc2c(cc1N/C(=N/S(=O)(=O)c1ccc(C)cc1)c1ccc(F)cc1)OCO2	none
Cc1ccc(OCC(=O)Nc2ccc(S(=O)(=O)N(Cc3ccccc3)c3ccccc3)cc2)cc1	TDP1 cell noCPT 4.61µM, TDP1 cell CPT 18.4µM
Cc1ccc(NC(=O)C2CCN(c3ncnc4c3nc3n4CCCCC3)CC2)cc1Cl	TDP1 cell noCPT inconclusive, TDP1 cell CPT inconclusive
COc1ccc2c(c1)CCCN2C(N)=O	none
CC(C)(C)OC(=O)N1CCC(c2c(C(=O)Nc3cccc(C(F)(F)F)c3)cnn2-c2ccc(F)cc2F)CC1	TDP1 cell noCPT inconclusive, TDP1 cell CPT inconclusive
CCOC(=O)Cc1ccc(NC(=O)N2CC(C)Oc3ccc(Cl)cc32)cc1 (stereo not given)	TDP1 cell noCPT inconclusive, TDP1 cell CPT 16µM
Cc1ccc2nc(N3CCN(S(=O)(=O)c4ccc(C)c(Cl)c4)CC3)c(C#N)cc2c1	TDP1 cell noCPT 21µM, TDP1 cell CPT 21µM
c1ccc(-c2cccc(-c3ccccn3)n2)nc1	TDP1 cell noCPT 3.7µM, TDP1 cell CPT 2.1µM
COc1ccc(C(=O)/C=C/c2cn(CC(O)CN(CC(C)C)CC(C)C)c3ccccc23)cc1 (stereo not given)	TDP1 cell noCPT 16µM, TDP1 cell CPT 15µM
Cc1ccc(S(=O)(=O)N2CCC(=O)N([C@H](COCc3cccc(Cl)c3)C(C)C)CC2)cc1	TDP1 cell noCPT 16µM, TDP1 cell CPT 21µM (no result: TDP1 block)
CCCCCc1ccc(OCCCC[n+]2ccc(C)cc2)c(CCCCC)c1	TDP1 cell noCPT 0.461µM, TDP1 cell CPT 1.03µM
Cc1ccc(C(=O)Cc2cc3ccccc3oc2=O)c(C)c1	TDP1 cell noCPT inconclusive (no result: TDP1 block)
CC(C)(C)c1ccc(C(=O)N2CCN(CCNC(=O)C(=O)NCc3ccc(Cl)cc3)CC2)cc1	TDP1 cell noCPT 21µM, TDP1 cell CPT 15µM
CN(Cc1ccco1)c1ncnc2ccc(-c3cccc(C#N)c3)cc12	TDP1 cell noCPT 23µM, TDP1 cell CPT 23µM (no result: ClpP mod)
CCN(CC)S(=O)(=O)c1cc(NC(=O)CN2C(=O)NC3(CCCc4ccccc43)C2=O)ccc1C (stereo not given)	TDP1 cell noCPT inconclusive, TDP1 cell CPT 23µM (no result: ClpP mod)
COc1ccc(C(=O)N2CCN(c3nc(C4CC4)nc4sc(C)c(C)c34)CC2)cc1	TDP1 cell noCPT 21µM, TDP1 cell CPT inconclusive (no result: ClpP mod)
Cc1cccc2sc(N(CCN3CCOCC3)C(=O)CCS(=O)(=O)c3ccccc3)nc12	TDP1 cell noCPT 20.6µM, TDP1 cell CPT 16.4µM
CCOc1ccc(CCN2C(=O)C(=O)N([C@@H](Cc3ccccc3)CN3CCC[C@H]3CN3C(=O)C(=O)NC[C@@H]3Cc3ccccc3)C[C@@H]2Cc2ccc(O)cc2)cc1	TDP1 cell noCPT inconclusive, TDP1 cell CPT inconclusive (no result: TDP1 block)
CC(C)(C)OC(=O)N1CCC(c2c(C(=O)N3CCN(c4ccccn4)CC3)cnn2-c2cccc(F)c2)CC1	TDP1 cell noCPT 16.4µM, TDP1 cell CPT 18.4µM
CCOC(=O)Cc1csc(-n2sc3ccccc3c2=O)n1	TDP1 cell noCPT 11.6µM, TDP1 cell CPT 5.17µM
C/C(=N/NC(=O)Cc1cccc2ccccc12)c1cccs1	TDP1 cell noCPT 16µM, TDP1 cell CPT inconclusive
O=C(Nc1ccccc1)Nc1cc(OCC(F)(F)F)cc(OCC(F)(F)F)c1	TDP1 cell noCPT 2.9µM, TDP1 cell CPT 4.1µM (no result: ClpP mod)
NNc1nc(-c2ccccc2)nc(-c2ccccc2)c1Br	TDP1 cell noCPT 8.2µM, TDP1 cell CPT inconclusive (no result: TDP1 block)
COc1ccc(OC)c(-n2cnc3cc(C(=O)NCCc4ccccc4)ccc32)c1	TDP1 cell noCPT inconclusive, TDP1 cell CPT inconclusive
C=C1SC(=Nc2c(C)cc(C)cc2C)N(C(=O)c2sc3ccccc3c2Cl)C12CCCCC2	TDP1 cell noCPT 21µM, TDP1 cell CPT inconclusive
O=C(Nc1ccc(F)c(F)c1)c1cc(S(=O)(=O)NCc2ccc3c(c2)OCO3)ccc1F	none
COc1ccc(CN(C)C(=O)CCN(c2ccccc2)S(=O)(=O)c2ccc(C)cc2)c(OC)c1	TDP1 cell noCPT 23.1µM, TDP1 cell CPT 20.6µM
O=[N+]([O-])c1ccc2nonc2c1Nc1cccc(F)c1	none (no result: TDP1 block)
COC(=O)/C=C/C(=O)Nc1cccnc1	TDP1 cell noCPT inconclusive, TDP1 cell CPT 16µM
CCc1ccc(-n2c(=O)c3sc4ccccc4c3n(Cc3cccc(F)c3)c2=O)cc1	TDP1 cell noCPT inconclusive
O=C(O)/C=C/c1ccc(OCc2cccc(F)c2)cc1	TDP1 cell noCPT inconclusive, TDP1 cell CPT inconclusive (no result: ClpP mod)
O=C(CCSCc1cccc(F)c1)NCc1ccc(F)cc1	TDP1 cell noCPT 18µM, TDP1 cell CPT inconclusive (no result: TDP1 block)
COCCN(C(=O)CSc1nnc(-c2cccs2)n1N)c1c(N)n(Cc2ccccc2)c(=O)[nH]c1=O	none
CCC(=O)N1CCN(c2ccc(NC(=O)COc3ccccc3Cl)cc2)CC1	TDP1 cell noCPT 26µM, TDP1 cell CPT 16µM
CCN(CC)C(=O)c1sc2nc(-c3ccccn3)[nH]c(=O)c2c1C	TDP1 cell noCPT 12µM, TDP1 cell CPT 23µM (no result: ClpP mod, TDP1 block)
Cn1c(=O)c(=O)n(C)c2cc([N+](=O)[O-])c([N+](=O)[O-])cc21	TDP1 cell noCPT 18µM, TDP1 cell CPT 15µM (no result: ClpP mod)

Screening results as filed in PubChem.
